# In PubChem BioAssay AID588674 (Broad Institute, 2011):
# Out of some 360,000 compounds screened, about 1,800 (0.5%) were called active.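 How the source made its calls: active means mean inhibition of at least 75% with every replicate also reaching 75%; inconclusive means mean inhibition at least 75% but some replicate below; inactive means mean inhibition below 75%.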 This excerpt belongs to a sample that is enriched for actives.
# Test: Shn3 3'UTR reporter decrease in osteoblasts – cell-based, Clone20 osteoblasts, firefly luciferase, set 2, Schnurri-3 inhibitor project, primary screen (AID 588674);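 further: 0% = median of neutral control wells and 100% = pilot-screen positive control compound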
# Conditions: Clone20 osteoblast Shn3 3'UTR firefly luciferase, 24 h; at 12.5 µM; stronger effect = higher value
row,Structure (SMILES),inhibition
1,CNS(=O)(=O)c1cccc(C(=O)OCCCC(=O)c2ccccc2)c1,41.8% (inactive)
2,Cc1onc(-c2ccccc2Cl)c1C(=O)N(Cc1ccc(N(C)C)cc1)C(C)C,15% (inactive)
3,O=C(O)c1[nH]c2ccccc2c1C(c1cccc(O)c1)c1c(C(=O)O)[nH]c2ccccc12,0.858% (inactive)
4,O=C(NCCc1ccccc1)c1cccc(NC(=O)c2ccccc2)c1,-14.5% (inactive)
5,S=C(NN=Cc1ccccn1)Nc1ccccn1,67.3% (inactive)
6,COc1cc(/C=N/Nc2ccc(C)cc2)cc(Br)c1O,5.6% (inactive)
7,CCCCNc1nc2c(c(=O)n(C)c(=O)n2C)n1Cc1cccc(OC)c1,86.7% (active)
8,O=C(/C=C/Sc1ncn[nH]1)c1ccc(Cl)cc1,97.7% (active)
9,Cn1c(CCNS(=O)(=O)c2ccc(F)cc2)nnc1SCc1cccnc1,-8.53% (inactive)
10,CCOC(=O)c1cnc2nc(SCc3ccccc3Cl)[nH]n2c1=O,-11.4% (inactive)
11,CCCn1c(=S)[nH]c2ccc(C(F)(F)F)cc21,-4.29% (inactive)
12,O=C(NCc1ccc(F)cc1)c1cc(C2CCCCN2C(=O)c2cccs2)on1 (stereo not drawn),4.41% (inactive)
13,COc1ccc(C(O)c2nc(-c3ccc4c(c3)OCO4)cs2)cc1 (stereo not drawn),-17.7% (inactive)
14,Cn1c(=O)c2c(ncn2CC(COCc2ccccc2Cl)OCc2ccccc2Cl)n(C)c1=O (stereo not drawn),13% (inactive)
15,Cc1nc2ccccc2cc1OCc1ccc(F)cc1,85.8% (active)
16,Cc1ccc(S(=O)(=O)CCC(=O)Nc2nnc(CC(C)C)s2)cc1,-5.29% (inactive)
17,CC(C)c1ccc(Cc2nnc(NCCCO)[nH]c2=O)cc1,7.96% (inactive)
18,Cc1ccc2nc(-c3ccc(Br)cc3)cn2c1,23.5% (inactive)
19,CCCCCCNC(=O)O[C@H]1CN(C(=O)OC(C)C)N(C(=O)OC(C)C)[C@@H]2CN(S(=O)(=O)c3ccc(C)cc3)C[C@]12O,-14.9% (inactive)
20,CC(=O)Nc1ccc(SCC(=O)NC(=O)c2ccc(Cl)cc2)cc1,5.11% (inactive)

row,Structure (SMILES),inhibition
1,Nc1nonc1-n1nnc(C(=O)N/N=C\c2ccncc2)c1CN1CCCCC1,10.4% (inactive)
2,CCc1ccc(NC2Nc3cc(C)nn3S2)cc1 (stereo not drawn),-59% (inactive)
3,COc1ccc(-c2ccc(C(=O)NCCN3CCOCC3)c3occc23)c(C)c1,12.3% (inactive)
4,Cc1ccc2c(c1)N(C(=O)CCC(=O)N1CCc3ccccc3C1)CCO2,11.3% (inactive)
5,Cc1cc2nc(-c3ccco3)c(Cc3cccc(F)c3)n2c(C)c1Br,54.3% (inactive)
6,CC(C)OC(=O)c1ccc(NCc2cc(O)ccc2O)cc1Cl,95.7% (active)
7,Nc1nonc1-n1nnc(C(=O)N/N=C/c2cc(Br)ccc2O)c1CSC1=NCCS1,94% (active)
8,COc1cc2c(cc1OC)C(=O)NCC(C)(C)O2,9.62% (inactive)
9,COC(=O)C1C(=O)c2c([nH]c(C(=O)OCCSC)c2C)CC1C (stereo not drawn),-58.5% (inactive)
10,CN(CC(=O)NCc1ccncc1)S(=O)(=O)c1ccc(Br)cc1,7.05% (inactive)
11,O=C(NCCOc1ccccc1)c1ccccc1F,-74.7% (inactive)
12,Cc1cc(C)cc(OCC(=O)Nc2ccc(S(=O)(=O)Nc3ccccn3)cc2)c1,6.49% (inactive)
13,COc1cccc(CN(C)CC(=O)Nc2sc3c(c2C#N)CCC3)c1,-22.6% (inactive)
14,CCCCCCCCCCOC(=O)C[N+](C)(C)CC1CCCCC1O (stereo not drawn),2.65% (inactive)
15,NS(=O)(=O)c1ccc(NC(=O)COC(=O)c2ccco2)cc1,2.57% (inactive)
16,Cc1cccc(CS(=O)(=O)c2ncc(Cl)c(C(=O)Nc3ccc(F)cc3)n2)c1,95.8% (active)
17,Cc1noc(C)c1S(=O)(=O)N(C)C[C@H]1Oc2c(NC(=O)Nc3ccc4c(c3)OCO4)cccc2C(=O)N([C@H](C)CO)C[C@@H]1C,17.8% (inactive)
18,CC1COC2C(O1)N(S(C)(=O)=O)CCN2S(C)(=O)=O (stereo not drawn),1.27% (inactive)
19,Cc1c(NC(=O)CSc2cccc3cccnc23)c(=O)n(-c2ccccc2)n1C,19.9% (inactive)
20,COc1cc(SC)ccc1C(=O)NNC(=O)C1COc2ccccc2O1 (stereo not drawn),4.8% (inactive)

row,Structure (SMILES),inhibition
1,COCCn1c(SC(C)C(=O)NC2CC2)nnc1-c1cccc(C)c1 (stereo not drawn),1.3% (inactive)
2,CCOc1ccc(-n2c(O)c(/C=N/Nc3nc(C)cc(C)n3)c3ccccc3c2=O)cc1,90.6% (active)
3,C[n+]1cc(-c2ccccc2)oc1-c1ccccc1,-76.7% (inactive)
4,Cn1c(SCC(=O)N2CCCc3ccccc32)nc2ccccc2c1=O,86.2% (active)
5,O=C(O)Cc1ccc(NCc2ccccc2Cl)cc1,-22.2% (inactive)
6,C[C@H](NC(=O)c1[nH]cnc1C(=O)Nc1nccs1)c1ccccc1,-5.6% (inactive)
7,CC1(C(=O)NS(=O)(=O)Cc2cccc(Cl)c2)CCN1C(=O)Cc1ccc(Cl)cc1Cl (stereo not drawn),18.9% (inactive)
8,COc1ccccc1NC(=O)COC(=O)Cc1ccc(S(=O)(=O)N2CCCCC2)s1,-14.6% (inactive)
9,C/C(N)=C(/C#N)C(=O)COC(=O)C1CCN(C(=O)c2ccc(Cl)cc2)CC1,3.42% (inactive)
10,Cc1ccc(C)c(Cn2nnc3c(=O)[nH]c(C(=O)Nc4ccc(F)cc4)nc32)c1,6.9% (inactive)
11,CCOC(=O)C(=Cc1ccccc1)C(=O)c1ccccc1,40.1% (inactive)
12,CN(CC1CCCO1)S(=O)(=O)c1ccc(C(=O)Nc2ccc([N+](=O)[O-])cc2)cc1 (stereo not drawn),39.9% (inactive)
13,O=c1c2ccccc2nc2n1C(CSCc1cccc(C(F)(F)F)c1)CS2 (stereo not drawn),92.5% (active)
14,CC(/C=C/C1(O)C(C)CC(=O)CC1(C)C)OC1OC(CO)C(O)C(O)C1O (stereo not drawn),-14.8% (inactive)
15,Cc1cccc(N2CCN(C(=O)CCS(=O)(=O)c3ccc4c(c3)NC(=O)C(C)S4)CC2)c1C (stereo not drawn),78.8% (inactive)
16,O=C(NC1=CC(=O)c2ccccc2C1=O)c1ccccc1,93.6% (active)
17,N#C/C(C(=S)Nc1ccccc1)=C1/NN=C(N2CCOCC2)N1c1ccccc1,2.09% (inactive)
18,O=C(Cc1ccccc1)NNC(=O)C1CCN(c2ncccn2)CC1,-8.28% (inactive)
